# From PubChem BioAssay (EPA / NIEHS)
# Results filed as inconclusive are left out. Active and inactive are the calls of the source. Rule for the calls: active = hit-call score of the fitted dose curve at least 0.9, where 1 is the maximum; inconclusive = response in the unintended direction; inactive = score below 0.9.
# Test: TOX21_p53_BLA_p5_viability: Viability Assessment in the Tox21 HCT-116 p53 Agonism Beta-lactamase Assay, Phase 5 (AID 2283600)
# Procedure, shortened: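 4000 cells/well; 5 h pre-incubation; DMSO compounds pin-transferred, 217-fold dilution; 16 h, 37C/5% CO2; CCF4-AM 2 h RT; CellTiter-Glo 30 min RT; luminescence.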
row,Molecule,outcome
1,C[C@@]12C(=O)OC(=O)[C@]1(C)C1CCC2O1,inactive
2,CN(C)CCn1nnnc1SCC1=C(C(=O)O)N2C(=O)[C@@H](NC(=O)Cc3csc(N)n3)[C@H]2SC1,inactive
3,COc1cc(NS(=O)(=O)c2ccc(N)cc2)ncn1,inactive
4,CN(C)CCC(c1ccccc1)c1ccccn1 (centres undefined),inactive
5,CC1=C(/C=C/C(C)=C/C=C/C(C)=C/C=C/C=C(C)/C=C/C=C(C)/C=C/C2=C(C)CCCC2(C)C)C(C)(C)CCC1,inactive
6,OCCN1CCN(CCO)CC1,inactive
7,C/C=C/C=C/CO,inactive
8,CC1CCC(NC(=O)N(CCCl)N=O)CC1 (centres undefined),inactive
9,CC(=O)N[C@@H](CC(C)C)C(=O)O,inactive
10,Cc1cc(=O)oc2cc(O)cc(O)c12,inactive
11,CCCCCCCC,inactive
12,CCOC(=O)c1c[nH]c2cc(OCC(C)C)c(OCC(C)C)cc2c1=O,inactive
13,CC(=O)Oc1cccc(C)c1,inactive
14,CCC(=O)OC(=O)CC,inactive
15,O=C(O)CNC(=O)c1ccc([N+](=O)[O-])cc1,inactive
16,CCC(=O)OC,inactive
17,O=[N+]([O-])c1ccccc1Nc1ccccc1,inactive
18,NC(CSCC(=O)O)C(=O)O (centres undefined),inactive
19,CCN(CC)c1cccc(O)c1,inactive
20,CCCCCC=CCC1CC(=O)OC1=O (centres undefined),inactive

row,Molecule,outcome
1,CC1CCc2cc(F)cc3c(=O)c(C(=O)O)cn1c23 (centres undefined),inactive
2,CCOC(=O)COc1ccc2c(C)c(CCN(CC)CC)c(=O)oc2c1,inactive
3,CCCCC,inactive
4,CC=CC(=O)CC,inactive
5,H-RKDVY-OH,inactive
6,CO/N=C(\C(=O)N[C@@H]1C(=O)N2C(C(=O)O)=CCS[C@H]12)c1csc(N)n1,inactive
7,C#CCN(C)CCCOc1ccc(Cl)cc1Cl,inactive
8,CC(C(=O)O)c1ccc2c(c1)[nH]c1ccc(Cl)cc12 (centres undefined),inactive
9,C=CCn1cc[n+](C)c1,inactive
10,C[S+](CC[C@H](N)C(=O)O)C[C@H]1O[C@@H](n2cnc3c(N)ncnc32)[C@H](O)[C@@H]1O (some centres undefined),inactive
11,O=C(O)c1cc(O)c2c(c1)[C@H]([C@H]1c3cc(C(=O)O)cc(O)c3C(=O)c3c(O[C@@H]4O[C@H](CO)[C@@H](O)[C@H](O)[C@H]4O)cccc31)c1cccc(O[C@@H]3O[C@H](CO)[C@@H](O)[C@H](O)[C@H]3O)c1C2=O,inactive
12,CC(C)(C)OCC1CO1 (centres undefined),inactive
13,N=C(N=C(N)N)N1CCOCC1,inactive
14,c1coc(Cn2cccc2)c1,inactive
15,NCCCNCCCCNC(=O)C(O)NC(=O)CCCCCCN=C(N)N (centres undefined),inactive
16,C=C(C)C1CC=C(C)C(O)C1 (centres undefined),inactive
17,CC(C)[C@@H](N)C(=O)O,inactive
18,CCC1OCC(COc2ccc(Oc3ccccc3)cc2)O1 (centres undefined),inactive
19,CN1C(=O)CC(c2ccccc2)C1=O (centres undefined),inactive
